Laboratory results as given in PubChem BioAssay (NCI).
This is part of a sample that, as a whole, favours compounds with a hit. Of some 83,000 tested, about 20% had one in any assay.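 Testing used 96-well plates and a 48-hour single-concentration exposure. Example: -40 means 40% of the starting cells died.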 Unmarked numbers belong to inactive results. Activity calls are given as the source filed them. How the source made its calls: active means growth percent below 10; inactive means the rest.

Each compound was assayed on HT29 colon (assay: NCI-60 one-dose screen, 48 h (100 = growth as untreated, 0 = no growth, -100 = all killed)). Conditions: 10 µM unless noted.

Compound | growth
Cc1nn(-c2ccccc2)c2nc(C)n(-c3ccc(Br)cc3)c(=O)c12 | -15.7% (active)
CCOC(=O)C(CC)n1c(=O)c2cc(OC)c(OC)cc2c2cnc3[nH]ccc3c21 (stereo not drawn) | 76.9%
CC(C)c1c(C(=O)Nc2ccccc2)c(-c2ccccc2)c(-c2ccc(F)cc2)n1CC[C@@H]1CC=CC(=O)O1 | -35.6% (active)
CC(=O)N1CC(Nc2ccc(OC(F)(F)F)cc2)=CC1=O | 7.79% (active)
Oc1ccccc1/C=N/Nc1ccc2ccccc2n1 | 48.9%
O=[N+]([O-])c1cccc(C2CC(c3ccccc3)=Nc3ccccc3S2)c1 (stereo not drawn) | 44.1%
CCCCCC(=O)N(CCCC)CCCC | 111%
CCCCCCCCCCCCCCCCNCCC[C@@H](C)[C@H]1CC[C@H]2[C@@H]3[C@H](OCCCN)C[C@@H]4C[C@H](OCCCN)CC[C@]4(C)[C@H]3C[C@H](OCCCN)[C@]12C | -41% (active)
COc1ccc(-c2cc(NC(=O)Nc3ccc(O)cc3)no2)cc1 | 98.8%
O=C(O)C(O)C(O)C(=O)O.[NH-]C1CCCCC1[NH-].[Pt+2] (stereo not drawn) | 111%
CCCNc1nc(SC)nc(-c2cccc(N)c2)c1C#N | 116%
CC(=O)OCC(=O)C1CCC=CC1OC(C)=O (stereo not drawn) | 107%
Nc1ccc(Nc2nccc(-c3ccc4ccccc4c3)n2)cc1 | 14.3%
O=S(=O)(Nc1ccc(Cl)cc1Cl)c1ccc(-c2cnc(C3CC3)o2)cc1 | 1.27% (active)
O=C1/C(=C/c2ccc(Cl)cc2Cl)CN(S(=O)(=O)c2ccccc2)C/C1=C\c1ccc(Cl)cc1Cl | -27.5% (active)
COc1ccc(-c2nc(Nc3cc(C)[nH]n3)c3ccccc3n2)cc1 | 17.4%
COc1ccc(-c2csc(NC(=O)CN3CCN(c4cc5c(cc4F)c(=O)c(C(=O)O)cn5C4CC4)CC3)n2)cc1 | 4.05% (active)
Cc1noc(C)c1-c1cc(O)cc(C(O)c2ccccc2)c1 (stereo not drawn) | 34.6%
COc1cc(OC)c(/C=C/S(=O)(=O)Cc2ccc(OC)c(N)n2)c(OC)c1 | -9.76% (active)

Compound | growth
Oc1ccc(Nc2nccc(-c3ccc4ccccc4c3)n2)cc1 | 39.3%
Cc1cc(Nc2nc(N3CCNCC3)nc3ccccc23)n[nH]1 | 82.1%
CCCCCN(CCCCC)CCC[C@@H](C)[C@H]1CC[C@H]2[C@@H]3[C@H](OCCCN)C[C@@H]4C[C@H](OCCCN)CC[C@]4(C)[C@H]3C[C@H](OCCCN)[C@]12C | 24.5%
C[C@@H]1CC[C@@H]2[C@@H]1[C@H](OC(=O)/C=C/c1ccccc1)[C@]1(c3ccccc3)C[C@@H](OC(=O)CO)[C@@]2(C)O1 | 92.2%
COc1ccc(C2CC(=O)Nc3c2c(C)nn3-c2nc3ccccc3[nH]2)cc1 (stereo not drawn) | 103%
O=C(/C=C/c1ccc(B(O)O)cc1)/C=C/c1ccc(B(O)O)cc1 | -8.22% (active)
CC[C@H](Nc1cc(C)nc(N)n1)c1nc2cccc(NCc3ccc(C(=O)NO)cc3)c2c(=O)n1-c1ccccc1 | 10.2%
Cc1ccc(S(=O)(=O)n2cc(-c3csc(-c4cn(C)c5ncccc45)n3)c3ccccc32)cc1 | 19.3%
CC/C=C\C[C@H](O)C/C=C1/C(=O)C=C[C@@H]1C/C=C\CCCC(N)=O | -1.88% (active)
Cc1cccc(NC(=O)c2sc3nc4c(cc3c2N)C(=O)CCC4)c1 | 11.7%
CC(=O)C1=C(O)C=C2Oc3c(C(=O)/C=C/c4ccccc4)c(O)c(C)c(O)c3[C@]2(C)C1=O | 32.6%
O=C1NC(=O)C(CC(=O)n2c(-c3ccccc3)nc3ccccc32)C(=O)N1 | 111%
Oc1cccc(Nc2nccc(-c3ccc4ccccc4c3)n2)c1 | 56.8%
COc1c(Cl)cc(Cl)cc1Cl | 108%
CC1(C)OCC2OC3(C(=O)O)OC(C)(C)OC3C2O1 (stereo not drawn) | 108%
O=C(NC(Cc1ccccc1)C(=O)CCl)OCc1ccccc1 (stereo not drawn) | 53.6%
O=C(N/N=C/c1ccc(O)cc1O)c1cccnc1 | 46.1%
O=c1c2cccc3c(NC4CCCCC4)ccc(c32)c2nc3ccccc3n12 | 76.8%
O=C1Nc2ccccc2/C1=C/C(=N/c1nnc(-c2ccccc2)s1)c1ccccc1 | -36.3% (active)
